The values that follow come from PubChem BioAssay (Tox21).

Several values for one entry are separate records, joined by “and”; a condition that tells them apart may be missing. Equal entries are not always repeated. Inconclusive results are not listed. Entries that show only a call come without a potency. Activity calls are given as the source filed them. The call rests on the fitted dose curve.
Potency means the concentration at half of the fitted maximal effect.

The assay in a line: qHTS assay to identify small molecule agonists of H2AX - cell viability counter screen (AID 1224847). Further: nearly all actives have a fitted effect of over 30% in size. The note with it: CHO-K1 viability, CellTiter-Glo luminescence, 3 h; series mostly up to 154 µM. The text has this: National Center for Advancing Translational Sciences [NCATS]
NIH Chemical Genomics Center [NCGC]
U.S. Environmental Protection Agency [EPA]
National Institutes of Environmental Health Sciences [NIEHS]
National Toxicology Program [NTP]
U.S. Food and Drug Administration [FDA]
HTRF phospho-H2AX (Ser139) assay (Cisbio Bioassays, US) enables the quantitative detection of the histone variant H2AX when phosphorylated on serine 139. When double-stranded DNA breaks, either by ionizing radiation or endogenous physiological processes, H2AX becomes phosphorylated at Ser139. This phospho-Ser139 serves as a sensitive biomarker for the detection of such breaks, localizing the site of DNA repair. So, HTRF phospho-H2AX Ser139 is a pertinent assay to study genome stability, the cell cycle, DNA repair, and it serves as a biomarker for cancer, and to understand aging. Wild type CHO-K1 cells were used to identify the inducers of Phospho-H2AX Ser 139 from the Tox21 compound collections. Also cytotoxicity of the Tox21 10K compound library against the CHO-K1 cell line was tested by measuring the cell viability using CellTiter-Glo assay (Promega, Madison, WI).
Tox21 Assay Protocol Summary:
The CHO-K1 cells suspended in culture medium containing 10% FBS were dispensed at 1000 cells/ 3 ul/well in 1536-well white wall/solid bottom plates (Greiner Bio-One North America, NC) using a Multidrop Combi (Thermo Fisher Scientific Inc., Waltham, MA). After the assay plates were incubated at 37C overnight, 23 nl of compounds at 15 concentrations (from 5-48 columns) or positive control (from 1 to 4 columns) were transferred to the assay plates using a Pintool station (Wako, San Diego, CA) into each well resulting in a final DMSO concentration of 0.76%. After 3hr incubation at 37C, 3 uL/well CellTiter-Glo luminescent cell viability reagent (Promega Corporation, Madison, WI) was added using a Flying Reagent Dispenser (FRD) (Aurora Discovery, CA). After incubation at room temperature for 30 min, the luminescence intensity was read using a ViewLux plate reader (PerkinElmer, Waltham, MA).
A general note: In qHTS, concentration-response curves come from the screen itself.
For `CN[C@H]1CC[C@@H](c2ccc(Cl)c(Cl)c2)c2ccccc21`, the Potency is 49.2 µM (active).

For the molecule `CN(C)C(=S)SC(=S)N(C)C`, the Potency is 92.1 µM (active) and 31.8 µM (active).

Take `O=C1NS(=O)(=O)c2ccccc21`: the Potency result was “inactive”.

For the molecule `NS(=O)(=O)O`, the Potency result was “inactive”.

In the case of `CCCCCCc1ccc(O)cc1O`, the Potency is 113 µM (active) and 101 µM (active).

On to `C1CCC(C(CC2CCCCN2)C2CCCCC2)CC1` (stereo not given), for which the Potency was 55.2 µM (active).

In the case of `CCOC(N)=O`, the Potency entry is “inactive”.

As to `Cc1ncc([N+](=O)[O-])n1CCO`, the Potency entry is “inactive”.

Consider `NS(=O)(=O)c1cc2c(cc1Cl)NCNS2(=O)=O`, for which the Potency result is “inactive”.

On to `COc1ccc(CN(CCN(C)C)c2ccccn2)cc1`, for which the Potency entry is “inactive”.

For the molecule `COc1ccc(C(Cl)=C(c2ccc(OC)cc2)c2ccc(OC)cc2)cc1`, the Potency result was “inactive”.

Take `Oc1ccccc1`: the Potency entry is “inactive”.

Regarding `Nc1ccc(S(N)(=O)=O)cc1`, the Potency result was “inactive”.

Take `O=C1OC2(c3ccccc31)c1cc(Br)c(O)c(Br)c1Oc1c2cc(Br)c(O)c1Br`: the Potency result is “inactive”.

As to `O=C(Nc1ncc([N+](=O)[O-])s1)c1cccs1`, the Potency was 24.7 µM (active).

Consider `CN(C)C(=O)Nc1ccc(Cl)c(Cl)c1`, for which the Potency result was “inactive”.

`C/C=C/C=C/C(=O)O`: the Potency entry was “inactive”.

On to `NC(=O)c1cccnc1`, for which the Potency result was “inactive”.

With `CC(O)(P(=O)(O)O)P(=O)(O)O`, the Potency entry was “inactive”.

Regarding `CNNCc1ccc(C(=O)NC(C)C)cc1`, the Potency entry is “inactive”.

In the case of `C=C(C)C(=O)OCC(C)O` (stereo not given), the Potency result was “inactive”.

Take `CCCc1cc(=O)[nH]c(=S)[nH]1`: the Potency entry is “inactive”.

With `CC(=O)Nc1c(I)c(NC(C)=O)c(I)c(C(=O)O)c1I`, the Potency entry is “inactive”.

Take `CCCCOC(=O)c1ccc(O)cc1`: the Potency entry was “inactive”.

On to `COc1cccc(O)c1O`, for which the Potency entry is “inactive”.

In the case of `CC(C)NCC(O)c1ccc(O)c(O)c1` (stereo not given), the Potency entry is “inactive”.

Consider `O=C(O)CC(O)C(=O)O` (stereo not given), for which the Potency result is “inactive”.

Turning to `C[C@](N)(Cc1ccc(O)c(O)c1)C(=O)O`, the Potency result was “inactive”.

For `CCCCCCCC(=O)OCC(COC(=O)CCCCCCC)OC(=O)CCCCCCC`, the Potency entry is “inactive”.

Regarding `Nc1ccc2c(c1)CN1C(=O)c3ccccc3C1=N2`, the Potency is 17 µM (active).

As to `CCCC[P+](CCCC)(CCCC)CCCC`, the Potency entry is “inactive”.

On to `C=C1CC[C@H](O)C/C1=C\C=C1/CCC[C@]2(C)[C@@H]([C@H](C)CCCC(C)C)CC[C@@H]12`, for which the Potency is 112 µM (active).

In the case of `CN1CCC[C@H]1c1cccnc1`, the Potency result is “inactive”.

With `O=c1[nH]cnc2c1ncn2[C@H]1CC[C@@H](CO)O1`, the Potency result is “inactive”.

As to `CC/C(=C(\c1ccccc1)c1ccc(OCCN(C)C)cc1)c1ccccc1`, the Potency was 80.7 µM (active) [middle of 5 runs].

On to `Cc1ccc(S(=O)(=O)O)cc1`, for which the Potency entry is “inactive”.

Take `CS(=O)(=O)OCCCCOS(C)(=O)=O`: the Potency result is “inactive”.

With `CN(C)CCOC(c1ccccc1)c1ccccc1`, the Potency entry is “inactive”.

With `CC(C)c1c(C(=O)Nc2ccccc2)c(-c2ccccc2)c(-c2ccc(F)cc2)n1CC[C@@H](O)C[C@@H](O)CC(=O)O`, the Potency result is “inactive”.

For `CC1(C)O[C@@H]2C[C@H]3[C@@H]4CCC5=CC(=O)C=C[C@]5(C)[C@@]4(F)[C@@H](O)C[C@]3(C)[C@]2(C(=O)CO)O1`, the Potency entry was “inactive”.
